Values joined by “and” are separate entries in the source; they are usually repeats but may differ in a detail not shown here. Equal values may be shown once. Out of some 5,500 compounds screened, about 2,000 (36%) were called active. Roughly 18% stayed inconclusive and do not appear here. Rule as the data show it: active = normalized growth mostly below about 0.91 (no sharp cut-off); inconclusive = no clear call, values can overlap the other calls; inactive = mostly above about 0.92. Some of the results follow.
Test: chemical genetic growth profiling, strain panel (AID 1159580);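 also: tested at 20 µM; growth read once vehicle control cultures reached saturation at 30 °C; 1 = growth at the plate median or of vehicle wells; lower values mean less growth of the strain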
Conditions: growth OD

Measured: normalized growth

CNC1(C)C2CCC(C2)C1(C)C (stereo unspecified)
inactive: S. cerevisiae deletion strains, locus YJR075W, strain HOC1, active compounds read low 1 and 1.01 | S. cerevisiae deletion strains, locus YKL009W, strain mrt4, active compounds read low 1.03 | S. cerevisiae deletion strains, locus YKL068W, active compounds read low 0.989 | S. cerevisiae deletion strains, locus YKL085W, strain MDH1 (second series), active compounds read low 1.02 | S. cerevisiae deletion strains, locus YKL085W, strain MDH1, active compounds read low 1.02 | S. cerevisiae deletion strains, locus YKL160W, strain elf1, active compounds read low 0.97 | S. cerevisiae deletion strains, locus YKL190W, strain CNB1, active compounds read low 0.977 | S. cerevisiae deletion strains, locus YKR001C, strain vps1, active compounds read low 0.997 | S. cerevisiae deletion strains, locus YKR026C, strain gcn3, active compounds read low 1 | S. cerevisiae deletion strains, locus YKR091W, strain srl3, active compounds read low 1 | S. cerevisiae deletion strains, locus YLL001W, strain dnm1, active compounds read low 0.948 | S. cerevisiae deletion strains, locus YLL026W, active compounds read low 0.996 | S. cerevisiae deletion strains, locus YLL041C, strain sdh2, active compounds read low 0.988 | S. cerevisiae deletion strains, locus YLR027C, strain aat2, active compounds read low 0.996 | S. cerevisiae deletion strains, locus YLR039C, strain RIC1, active compounds read low 0.959 | S. cerevisiae deletion strains, locus YLR058C, strain SHM2, active compounds read low 0.979 | S. cerevisiae deletion strains, locus YLR102C, strain apc9, active compounds read low 0.981 | S. cerevisiae deletion strains, locus YLR113W, strain HOG1, active compounds read low 0.934 | S. cerevisiae deletion strains, locus YLR221C, strain rsa3, active compounds read low 0.976 | S. cerevisiae deletion strains, locus YLR258W, strain gsy2, active compounds read low 1.02 | S. cerevisiae deletion strains, locus YLR262C, strain YPT6 (second series), active compounds read low 1 | S. cerevisiae deletion strains, locus YLR262C, strain YPT6, active compounds read low 0.934 | S. cerevisiae deletion strains, locus YLR268W, strain sec22, active compounds read low 0.965 | S. cerevisiae deletion strains, locus YLR320W, strain mms22, active compounds read low 0.982 | S. cerevisiae deletion strains, locus YLR330W, strain CHS5, active compounds read low 0.987 | S. cerevisiae deletion strains, locus YLR342W, strain FKS1 (second series), active compounds read low 1.08 | S. cerevisiae deletion strains, locus YLR342W, strain FKS1, active compounds read low 0.99 | S. cerevisiae deletion strains, locus YLR357W, strain rsc2, active compounds read low 0.987 | S. cerevisiae deletion strains, locus YLR370C, strain arc18, active compounds read low 0.989 | S. cerevisiae deletion strains, locus YLR371W, strain rom2, active compounds read low 1.01 | S. cerevisiae deletion strains, locus YLR384C, strain iki3, active compounds read low 1 | S. cerevisiae deletion strains, locus YLR418C, strain cdc73, active compounds read low 0.909 | S. cerevisiae deletion strains, locus YML016C, strain PPZ1, active compounds read low 0.993 | S. cerevisiae deletion strains, locus YML032C, strain rad52, active compounds read low 1.03 | S. cerevisiae deletion strains, locus YML120C, strain ndi1, active compounds read low 0.979 | S. cerevisiae deletion strains, locus YML124C, strain tub3, active compounds read low 0.995 | S. cerevisiae deletion strains, locus YMR058W, strain fet3, active compounds read low 0.995 | S. cerevisiae deletion strains, locus YMR078C, strain ctf18, active compounds read low 0.999 | S. cerevisiae deletion strains, locus YMR125W, strain sto1, active compounds read low 0.987 | S. cerevisiae deletion strains, locus YMR129W, active compounds read low 0.998 | S. cerevisiae deletion strains, locus YMR205C, strain PFK2, active compounds read low 0.983 | S. cerevisiae deletion strains, locus YMR223W, strain ubp8, active compounds read low 1.04 | S. cerevisiae deletion strains, locus YMR231W, strain pep5, active compounds read low 0.998 | S. cerevisiae deletion strains, locus YMR263W, strain SAP30, active compounds read low 0.966 and 1 | S. cerevisiae deletion strains, locus YMR307W, strain GAS1, active compounds read low 1.06 | S. cerevisiae deletion strains, locus YNL067W, strain RPL9B, active compounds read low 0.976 | S. cerevisiae deletion strains, locus YNL071W, strain lat1, active compounds read low 0.993 | S. cerevisiae deletion strains, locus YNL128W, strain TEP1, active compounds read low 0.946 and 1.02 | S. cerevisiae deletion strains, locus YNL153C, strain GIM3, active compounds read low 0.962 | S. cerevisiae deletion strains, locus YNL175C, strain NOP13, active compounds read low 0.998 | S. cerevisiae deletion strains, locus YNL183C, strain NPR1, active compounds read low 0.971 | S. cerevisiae deletion strains, locus YNL197C, strain WHI3, active compounds read low 1.02 | S. cerevisiae deletion strains, locus YNL209W, strain ssb2, active compounds read low 0.992 | S. cerevisiae deletion strains, locus YNL224C, strain SQS1, active compounds read low 1.01 | S. cerevisiae deletion strains, locus YNL233W, strain BNI4, active compounds read low 0.98 | S. cerevisiae deletion strains, locus YNL248C, strain rpa49, active compounds read low 0.982 | S. cerevisiae deletion strains, locus YNL250W, strain rad50, active compounds read low 0.995 | S. cerevisiae deletion strains, locus YNL271C, strain bni1, active compounds read low 0.996 | S. cerevisiae deletion strains, locus YNL298W, strain CLA4, active compounds read low 0.99 | S. cerevisiae deletion strains, locus YNL307C, strain MCK1, active compounds read low 0.999 | S. cerevisiae deletion strains, locus YNL322C, strain KRE1 (second series), active compounds read low 1 | S. cerevisiae deletion strains, locus YNL322C, strain KRE1, active compounds read low 0.978 | S. cerevisiae deletion strains, locus YNR049C, strain mso1, active compounds read low 0.996 | S. cerevisiae deletion strains, locus YNR052C, strain pop2, active compounds read low 0.992 | S. cerevisiae deletion strains, locus YOL006C, strain TOP1, active compounds read low 0.951 | S. cerevisiae deletion strains, locus YOL012C, strain htz1 0.652 | S. cerevisiae deletion strains, locus YOL147C, strain pex11, active compounds read low 0.996 | S. cerevisiae deletion strains, locus YOR001W, strain rrp6, active compounds read low 0.964 | S. cerevisiae deletion strains, locus YOR061W, strain CKA2, active compounds read low 0.958 | S. cerevisiae deletion strains, locus YOR069W, strain VPS5, active compounds read low 0.993 | S. cerevisiae deletion strains, locus YOR070C, strain gyp1, active compounds read low 0.997 | S. cerevisiae deletion strains, locus YOR080W, strain dia2, active compounds read low 0.999 | S. cerevisiae deletion strains, locus YOR083W, strain WHI5 (second series), active compounds read low 1.01 | S. cerevisiae deletion strains, locus YOR083W, strain WHI5, active compounds read low 0.978 | S. cerevisiae deletion strains, locus YOR106W, strain vam3, active compounds read low 0.987 | S. cerevisiae deletion strains, locus YOR136W, strain idh2, active compounds read low 1.01 | S. cerevisiae deletion strains, locus YOR144C, strain elg1, active compounds read low 0.99 | S. cerevisiae deletion strains, locus YOR184W, strain ser1, active compounds read low 1.05 | S. cerevisiae deletion strains, locus YOR265W, strain rbl2, active compounds read low 0.989 | S. cerevisiae deletion strains, locus YOR270C, strain vph1, active compounds read low 0.991 | S. cerevisiae deletion strains, locus YOR290C, strain snf2, active compounds read low 0.958 | S. cerevisiae deletion strains, locus YOR316C, strain cot1, active compounds read low 0.985 | S. cerevisiae deletion strains, locus YPL051W, strain arl3, active compounds read low 0.999 | S. cerevisiae deletion strains, locus YPL055C, strain LGE1, active compounds read low 0.935 | S. cerevisiae deletion strains, locus YPL078C, strain atp4, active compounds read low 0.983 | S. cerevisiae deletion strains, locus YPL106C, strain sse1, active compounds read low 0.979 | S. cerevisiae deletion strains, locus YPL240C, strain hsp82, active compounds read low 0.989 | S. cerevisiae deletion strains, locus YPL241C, strain CIN2, active compounds read low 1 | S. cerevisiae deletion strains, locus YPL256C, strain CLN2, active compounds read low 0.946 | S. cerevisiae deletion strains, locus YPR119W, strain clb2, active compounds read low 0.993 | S. cerevisiae deletion strains, locus YPR141C, strain kar3, active compounds read low 0.968 | S. cerevisiae deletion strains, locus YPR163C, strain tif3, active compounds read low 0.991 | S. cerevisiae deletion strains, locus YPR167C, strain met16, active compounds read low 0.983 | S. cerevisiae deletion strains, strain wtn01, active compounds read low 0.974 | S. cerevisiae strains, strain wild type, active compounds read low 0.991
active: S. cerevisiae deletion strains, locus YOR231W, strain MKK1, active compounds read low 0.824
